For assay [1], the target named is Albumin (Bos taurus) (UniProt P02769). Briefly: bovine serum albumin binders on microarray, profiling panel, artefact control for SMM control protein annotation, biochemical, small-molecule microarray, Alexa647 label, 635/667 nm fluorescence (AID 1118).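 Further: score merges 667 nm emission intensity and signal-to-noise per printed compound spot.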 Particulars: BSA-A647 binding, fluorescence 635 nm, higher = more signal.
Assay [2] in a line: small-molecule microarray binders of probe aXIP, primary screen, biochemical, NeuroSMM set, 635/667 nm fluorescence (AID 1119).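 Further: probe is the protein aXip251-270 applied at 1 µg/mL to compound-printed slides; binding of probe to printed compounds measured as 667 nm fluorescence plus signal to noise.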 Particulars: higher = more signal, called active from +8 up or from −8 down.
The nature of assay [3]: small-molecule binders of probe aNOTCH3, primary screen, biochemical, small-molecule microarray, 635/667 nm fluorescence (AID 1120).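 Further: probe is a biotin-tagged antibody raised against NOTCH3 rather than NOTCH3 protein; score merges spot fluorescence near 667 nm with spot signal to noise.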 Particulars: higher = more signal.
Assay [4] can be described thus: small-molecule binders of probe aNOTCH2, primary screen, biochemical, small-molecule microarray, 635/667 nm fluorescence (AID 1121).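 Further: score merges feature fluorescence read at 667 nm with its signal to noise.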 Particulars: higher = more signal.
The target of assay [5] is Carbonic anhydrase 2 (Homo sapiens) (UniProt P00918). Briefly: CAII small-molecule binders, profiling panel, biochemical, small-molecule microarray, Alexa647-labelled CAII (AID 1122). The note with it: CAII-A647 binding fluorescence, higher = more signal.
Assay [6] can be described thus: COS7 lysate on small-molecule microarray, probe aHis, 635 nm (AID 1123).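 Further: z-score combines 667nm fluorescence intensity with signal-to-noise per printed compound spot.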 The note with it: COS7 cell lysate, fluorescence, higher = more signal.
Assay [7] in a line: compound binding in COS7 lysate, probe aLAP1, primary screen, cell lysate, small-molecule microarray (AID 1124).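 Further: lysate comes from COS7 cells expressing LAP1 and is applied at 0.3 µg/mL; score merges spot fluorescence near 667 nm with signal-to-noise over triplicate slides.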 The note with it: probe aLAP1, fluorescence, higher = more signal.
The subject of assay [8] is Sam68 (KHDRBS1). Nature of the assay: Sam68 small-molecule binders, primary screen, biochemical, small-molecule microarray, 635 nm fluorescence (AID 1125).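 Further: score merges 667 nm channel intensity with signal to noise over triplicate slides.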 The note with it: small-molecule microarray binding, higher = more signal.
Assay [9] has as its system Chordin-like protein 2 (CHRDL2). Nature of the assay: CHRDL2 small-molecule binders, primary screen, biochemical, small-molecule microarray, 635 nm fluorescence (AID 1126).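 Further: printed compound slides probed with Chrdl2 protein at 4 µg/mL for 1 h at 4 C; score merges 667 nm emission intensity with signal to noise over three replicate slides.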 Particulars: small-molecule microarray binding, fluorescence 635 nm; higher = more signal.
Assay [10] has as its target Concanavalin-A (Canavalia ensiformis) (UniProt P02866). Briefly: ConA small-molecule binders, primary screen, artefact control for SMM control protein annotation, biochemical, small-molecule microarray, Alexa647 label, 635 nm (AID 1127).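 Further: z combines 667 nm emission intensity with signal-to-noise across three replicate slides.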 The note with it: ConA-A647 binding fluorescence, higher = more signal.
The nature of assay [11]: anti-His antibody binders, primary screen, artefact control for SMM control protein annotation, biochemical, small-molecule microarray, 635 nm fluorescence (AID 1128).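 Further: score merges feature fluorescence with signal-to-noise for each printed compound spot.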 The note with it: anti-His Alexa647 antibody binding, higher = more signal.
Assay [12] deals with Human papillomavirus type 1a E7 protein (residues 1-88). Briefly: HPV1a E7 small-molecule binders, primary screen, biochemical, small-molecule microarray, residues 1-88, 635 nm (AID 1129). Particulars: small-molecule microarray binding, fluorescence 635 nm; higher = more signal.
In assay [13] the target is Focal adhesion kinase 1 (Homo sapiens) (UniProt Q05397). Nature of the assay: small-molecule microarray binders of FAK, primary screen, biochemical, 635/667 nm fluorescence, BSA, DTT (AID 1130).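 Further: composite of spot emission at 667 nm and signal to noise over triplicate slides.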 The note with it: PTK2 binding, 635 nm fluorescence, higher = more signal.
In assay [14] the test system is Fibrinogen (Alexa647-labelled). Nature of the assay: fibrinogen binders on compound microarrays, profiling panel, artefact control for SMM control-protein annotation, biochemical, small-molecule microarray, 635/667 nm fluorescence (AID 1131).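 Further: z-score merges 667 nm fluorescence with per-spot signal-to-noise over triplicate slides.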 The note with it: fibrinogen-A647 binding fluorescence, higher = more signal.
Assay [15] addresses Follistatin (Homo sapiens) (UniProt P19883). Briefly: follistatin binders on small-molecule microarrays, primary screen, biochemical, small-molecule microarray, 635/667 nm fluorescence (AID 1132). Particulars: FST binding, 635 nm fluorescence, higher = more signal.
The target in assay [16] is Fibroblast growth factor 2 (Homo sapiens) (UniProt P09038). Nature of the assay: FGF2 binders on small-molecule microarrays, primary screen, biochemical, small-molecule microarray, 635/667 nm fluorescence (AID 1133). The note with it: small-molecule microarray binding, FGF2, fluorescence 635/667; higher = more signal.
The nature of assay [17]: mitochondrial membrane potential change in A549 cells, profiling panel, cell-based, JC-1 fluorescence, basal, 24 h, 100 nL (AID 1138).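 Further: A549 lung adenocarcinoma cells under basal conditions with no added stimulus; test concentration not given here.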 Particulars: higher = more signal.
The test system of assay [18] is Lefty1. Nature of the assay: Lefty1 binders on small-molecule microarrays, primary screen, biochemical, small-molecule microarray, 635/667 nm fluorescence (AID 1139). The note with it: small-molecule microarray binding, fluorescence 635/667; higher = more signal.
The test system of assay [19] is wheat germ agglutinin (Triticum aestivum), Alexa647-labelled. Nature of the assay: wheat germ agglutinin binders on compound microarrays, profiling panel, artefact control for SMM control-protein annotation, biochemical, small-molecule microarray, 635/667 nm fluorescence (AID 1140).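 Further: score merges 667 nm feature emission with signal to noise over triplicate slides.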 Particulars: WGA-A647 binding, 635 nm fluorescence, higher = more signal.
Assay [20] addresses Luciferin 4-monooxygenase (Photinus pyralis) (UniProt P08659). Nature of the assay: firefly luciferase enzyme inhibitors, primary screen, biochemical, luminescence, purified enzyme, 2006 set (AID 1141).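 Further: cell-free assay with purified firefly luciferase at 100 ng per well in PBS; test concentration not given here.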 The note with it: SteadyGlo luminescence, 30 min, higher = more signal, called active from +8 up or from −8 down.

Activity calls are given as the source filed them.

Data on five compounds can be found in PubChem BioAssay.

Luciferin 4-monooxygenase (Photinus pyralis), sequence (P08659 whole entry, looked up): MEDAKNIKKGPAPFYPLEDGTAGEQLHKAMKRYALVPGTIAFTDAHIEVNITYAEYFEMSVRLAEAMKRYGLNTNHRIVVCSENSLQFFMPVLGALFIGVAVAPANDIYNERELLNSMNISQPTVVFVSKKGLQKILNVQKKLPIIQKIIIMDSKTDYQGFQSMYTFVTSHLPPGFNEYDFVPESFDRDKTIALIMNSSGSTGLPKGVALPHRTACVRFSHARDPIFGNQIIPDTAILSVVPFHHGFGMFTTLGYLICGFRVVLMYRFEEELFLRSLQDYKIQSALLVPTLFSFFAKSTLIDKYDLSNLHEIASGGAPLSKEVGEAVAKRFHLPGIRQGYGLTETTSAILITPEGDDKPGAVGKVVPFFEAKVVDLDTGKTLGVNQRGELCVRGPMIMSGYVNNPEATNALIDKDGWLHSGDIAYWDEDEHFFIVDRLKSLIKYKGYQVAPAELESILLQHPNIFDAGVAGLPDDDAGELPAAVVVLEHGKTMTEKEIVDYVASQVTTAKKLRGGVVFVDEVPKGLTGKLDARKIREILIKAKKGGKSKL
Follistatin (Homo sapiens), sequence (P19883 whole entry, looked up): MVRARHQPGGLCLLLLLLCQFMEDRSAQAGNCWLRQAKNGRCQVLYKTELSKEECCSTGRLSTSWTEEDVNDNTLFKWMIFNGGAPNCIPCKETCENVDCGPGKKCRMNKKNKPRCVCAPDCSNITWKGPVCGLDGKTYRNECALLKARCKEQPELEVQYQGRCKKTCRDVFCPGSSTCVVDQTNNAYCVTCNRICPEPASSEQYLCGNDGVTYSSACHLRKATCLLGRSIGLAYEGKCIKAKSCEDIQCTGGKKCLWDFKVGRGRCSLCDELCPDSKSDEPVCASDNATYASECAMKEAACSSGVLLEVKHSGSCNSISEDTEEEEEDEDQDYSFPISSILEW
Fibroblast growth factor 2 (Homo sapiens), sequence (P09038 whole entry, looked up): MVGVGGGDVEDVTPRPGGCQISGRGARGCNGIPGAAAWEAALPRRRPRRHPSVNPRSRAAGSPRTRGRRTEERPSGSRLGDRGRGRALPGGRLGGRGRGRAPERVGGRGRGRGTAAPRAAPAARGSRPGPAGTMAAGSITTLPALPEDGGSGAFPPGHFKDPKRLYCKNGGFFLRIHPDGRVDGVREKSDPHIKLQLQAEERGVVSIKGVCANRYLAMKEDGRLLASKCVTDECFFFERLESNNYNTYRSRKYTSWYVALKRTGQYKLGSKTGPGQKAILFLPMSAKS
Albumin (Bos taurus), sequence (P02769 whole entry, looked up): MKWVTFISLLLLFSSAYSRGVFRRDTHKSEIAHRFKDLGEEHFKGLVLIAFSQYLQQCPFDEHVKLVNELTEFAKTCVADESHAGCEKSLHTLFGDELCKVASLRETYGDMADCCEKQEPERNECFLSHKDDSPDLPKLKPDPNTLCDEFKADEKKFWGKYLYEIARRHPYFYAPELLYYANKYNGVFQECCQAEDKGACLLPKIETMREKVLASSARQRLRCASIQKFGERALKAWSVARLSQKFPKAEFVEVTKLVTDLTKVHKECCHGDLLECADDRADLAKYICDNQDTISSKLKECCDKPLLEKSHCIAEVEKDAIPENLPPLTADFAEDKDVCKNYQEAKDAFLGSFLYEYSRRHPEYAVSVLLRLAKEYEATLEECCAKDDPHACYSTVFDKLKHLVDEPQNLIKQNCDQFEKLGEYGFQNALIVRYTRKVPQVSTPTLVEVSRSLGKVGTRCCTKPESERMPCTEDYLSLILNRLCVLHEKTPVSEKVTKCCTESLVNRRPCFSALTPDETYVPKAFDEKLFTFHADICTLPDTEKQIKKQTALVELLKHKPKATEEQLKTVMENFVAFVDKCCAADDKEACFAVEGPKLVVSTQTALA
Concanavalin-A (Canavalia ensiformis), sequence (P02866 whole entry, looked up): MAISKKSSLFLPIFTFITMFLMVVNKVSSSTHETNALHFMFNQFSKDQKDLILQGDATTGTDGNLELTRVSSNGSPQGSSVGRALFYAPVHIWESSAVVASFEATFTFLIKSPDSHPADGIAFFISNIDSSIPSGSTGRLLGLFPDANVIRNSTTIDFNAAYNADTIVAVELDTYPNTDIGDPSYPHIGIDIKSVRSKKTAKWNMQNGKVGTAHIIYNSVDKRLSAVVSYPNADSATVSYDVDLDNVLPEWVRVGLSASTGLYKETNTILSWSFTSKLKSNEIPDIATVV
Focal adhesion kinase 1 (Homo sapiens), sequence (Q05397 whole entry, looked up): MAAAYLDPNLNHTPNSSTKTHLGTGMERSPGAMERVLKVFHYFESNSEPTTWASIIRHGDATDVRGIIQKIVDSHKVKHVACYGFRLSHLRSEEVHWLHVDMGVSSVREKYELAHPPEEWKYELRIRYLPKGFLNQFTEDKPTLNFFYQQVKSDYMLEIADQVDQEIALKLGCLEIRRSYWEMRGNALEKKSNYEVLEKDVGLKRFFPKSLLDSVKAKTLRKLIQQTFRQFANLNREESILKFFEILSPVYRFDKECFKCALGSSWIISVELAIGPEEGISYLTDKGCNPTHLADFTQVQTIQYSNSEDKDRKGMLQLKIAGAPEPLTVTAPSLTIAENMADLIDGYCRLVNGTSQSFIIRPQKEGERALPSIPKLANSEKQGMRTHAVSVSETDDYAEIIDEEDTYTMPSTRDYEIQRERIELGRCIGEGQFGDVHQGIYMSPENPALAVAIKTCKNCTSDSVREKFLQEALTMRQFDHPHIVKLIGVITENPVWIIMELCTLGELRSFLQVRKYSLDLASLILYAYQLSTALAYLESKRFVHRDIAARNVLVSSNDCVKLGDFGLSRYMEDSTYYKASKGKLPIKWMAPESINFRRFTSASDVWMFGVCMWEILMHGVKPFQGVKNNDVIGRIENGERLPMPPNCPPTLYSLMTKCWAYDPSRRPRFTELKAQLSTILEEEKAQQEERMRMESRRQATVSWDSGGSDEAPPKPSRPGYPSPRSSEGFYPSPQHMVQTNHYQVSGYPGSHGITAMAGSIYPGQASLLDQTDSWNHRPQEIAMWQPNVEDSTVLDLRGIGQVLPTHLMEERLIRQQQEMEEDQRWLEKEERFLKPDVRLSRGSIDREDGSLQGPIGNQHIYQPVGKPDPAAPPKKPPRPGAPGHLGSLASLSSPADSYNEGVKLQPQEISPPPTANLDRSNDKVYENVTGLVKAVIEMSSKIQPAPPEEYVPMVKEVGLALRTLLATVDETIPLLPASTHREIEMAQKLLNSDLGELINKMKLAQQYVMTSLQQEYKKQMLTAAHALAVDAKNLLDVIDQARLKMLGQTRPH

With `CN(C)C(=O)[C@@]1(Cc2ccccc2)N=C(c2ccc(OCCCO)cc2)O[C@H]1c1ccccc1`, the composite z-score in [1] was 0.637; in [3], 0.738; in assay [4], 0.314; in assay [5] it was 0.617; in assay [6], 2.69; in assay [7], 0.973. Besides, the composite z-score was 0.983 in assay [8]; -0.682 in assay [9]; 0.931 in assay [10]; 2.33 in assay [11]; 1.24 in [12]; 0.179 in assay [13]. For the same compound, the composite z-score in assay [14] was 0.971; in assay [15], 0.232; in [16], 0.393; in assay [18], -0.557; in assay [19], 1.21. Besides, in [2], the composite Z-score is 0.684 (inactive). For the same compound, the z-score was 0.568 in assay [17] and -0.794 (inactive) in assay [20].
For the compound `COC(=O)C1=CC(CCCO)=CC(c2ccc(CN3CCCC3)cc2)N(Cc2cccc(OC(F)(F)F)c2)C=C1C(=O)OC` (stereo not given), the composite z-score was 0.996 in [1]; 0.133 in assay [3]; -0.0502 in assay [4]; 0.387 in [5]; 2.21 in assay [6]; 0.612 in assay [7]. Also, the composite z-score in assay [8] was 1.3; in assay [9], -0.551; in [10], 1.11; in assay [11] it was 1.6; in assay [12] it was 1.11; in assay [13], 0.875. Moreover, the composite z-score in [14] was 1; in assay [15], 0.325; in assay [16], -0.292; in [18], 0.279; in [19] it was 1.11. Moreover, the composite Z-score in assay [2] was 0.29 (inactive). The results for the z-score in assay [17] and in assay [20] were 2.87 and -3.06 (inactive), respectively.
`OCCCC1=CC(c2ccc(CN3CCCC3)cc2)N(Cc2cc3c(cc2Br)OCO3)CC1` (stereo not given): the composite z-score in [1] is -0.715; in assay [3] it was 0.0833; in assay [4] it was -0.0467; in [5], 0.0435; in assay [6], -0.437; in assay [7], 0.597. Moreover, the composite z-score in [8] was -0.063; in assay [9], 0.901; in assay [10] it was 0.22; in [11] it was 0.448; in [12], 0.049; in assay [13], 0.172. Also, the composite z-score was found to be 0.65 in assay [14]; 1.07 in assay [15]; 0.262 in assay [16]; 0.695 in assay [18]; 0.266 in [19]. Also, the composite Z-score in assay [2] is -0.888 (inactive). The z-score was 0.157 in [17] and 0.391 (inactive) in assay [20].
Consider `COCCCNC(=O)[C@@]1(CCC(=O)OC(C)(C)C)N=C(c2ccc(OCCCO)cc2)O[C@H]1c1ccccc1N=[N+]=[N-]`, for which the composite z-score came out at 0.945 in assay [1]; 0.26 in assay [3]; 0.325 in [4]; 0.62 in [5]; 2.01 in assay [6]; 0.843 in assay [7]. In addition, the composite z-score in assay [8] is 1.25; in assay [9], 0.279; in assay [10] it was 1.16; in assay [11] it was 3.41; in [12] it was 1.26; in [13] it was 1.04. Besides, the composite z-score is 1.05 in [14]; 1.1 in assay [15]; 1.15 in assay [16]; -0.167 in [18]; 0.548 in assay [19]. The composite Z-score in assay [2] was 0.289 (inactive). In addition, the z-score in assay [17] was 2.07; in assay [20] it was -7.45 (inactive).
Regarding `C=C(COC)/C(=C/C[C@H](OC(=O)c1ccncc1)c1ccccc1OCCO)c1cc(C(=O)OC)ccc1OC`, the composite z-score is 0.601 in assay [1]; 0.118 in assay [3]; -0.11 in assay [4]; 0.752 in assay [5]; 1.2 in assay [6]; 0.0479 in assay [7]. The composite z-score turned out to be 1.27 in assay [8]; 0.0156 in [9]; 0.784 in [10]; 0.717 in [11]; 1.06 in [12]; 0.319 in assay [13]. In addition, the composite z-score in assay [14] was determined as 0.148; in assay [15], 1.17; in [16], 0.66; in [18] it was 1.32; in [19] it was 0.925. Also, the composite Z-score in assay [2] is 0.614 (inactive). In addition, the z-score was 0.416 in assay [17] and -0.756 (inactive) in assay [20].
